Experimental data from PubChem BioAssay (NCI).
Compounds without any hit were thinned out: in the full panel of roughly 83,000, 20% have a hit.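 Growth was measured after 48 h exposure to one concentration of compound in 96-well plates. Values under 10 count as active.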 Unmarked numbers belong to inactive results. The source made the active and inactive calls.

What follows are molecules tested on HL-60(TB) leukemia (assay: NCI-60 one-dose screen, 48 h (100 = growth as untreated, 0 = no growth, -100 = all killed)). Conditions: 10 µM unless noted.
Work on CN(C)c1ccc(N=Nc2cccc3ccccc23)cc1 yielded a growth of 77.4%. For C[C@H]1[C@H](C)CC[C@]2(C(=O)NCCNCCN)CC[C@]3(C)C(=CC[C@@H]4[C@@]5(C)CCC(=O)C(C)(C)[C@@H]5CC[C@]43C)[C@H]12, the growth was -58.5% (active). For CCN1C(=O)N(CC)C2C1NN=c1s/c(=C\c3ccccc3)c(=O)n12 (centres undefined), the growth was -45.3% (active). Molecule COc1ccc(S(=O)(=O)NCCCNc2cc(-c3c(-c4cccc(OC)c4)nc4sccn34)ccn2)cc1 has a growth of 32.7%. With COc1cc(-c2nc3c(c(C)nc4c3nnn4-c3ccccc3)c(=O)o2)cc(OC)c1OC the growth was 105%. In the case of N=C(N)c1ccc(-c2ccc(-c3cccs3)s2)nc1, the growth is reported as -32.1% (active). Molecule COc1ccc(-c2cc(-c3ccc(Cl)cc3)nc(NCCCCNc3ccnc4cc(Cl)ccc34)n2)cc1 has a growth of 16.7%. With COc1cccc(-c2nc(-c3ccc(NS(=O)(=O)c4ccccc4)cc3)[nH]c2-c2ccnc(Br)c2)c1 the growth was -11.5% (active). [O-]/[N+](=C\c1ccc(-n2cc(Cc3ccccc3Cc3cn(-c4ccc(/C=[N+](/[O-])c5ccccc5)cc4)nn3)nn2)cc1)c1ccccc1 showed a growth of 98.4%. Work on Cn1c(Nc2ccc(C(F)(F)F)cc2)nc2cc(Oc3ccnc(-c4ncc(C(F)(F)F)[nH]4)c3)ccc21 yielded a growth of 30.3%. COc1ccc(-c2nc3ccc(C)cc3c3c2c(=O)n(C)c(=O)n3C)cc1OC showed a growth of 98.1%. Molecule CC(=O)c1c(C)nc(SCC(=O)Nc2cccc(O)c2)n1-c1ccc(Cl)cc1 has a growth of 88.3%. CC(=O)N=c1ccc2nc3c(cc(N)c4ccccc43)oc-2c1 was tested, and the growth was -82.9% (active). O=C(Nc1ccc(Cl)cc1)C1=NCCCCN1 showed a growth of 96.6%. For COc1cc([C@@H]2c3cc4c(cc3C(OC3O[C@@H]5COC(C)O[C@H]5[C@H](O)[C@H]3O)C3COC(=O)[C@@H]32)OCO4)cc(OC)c1O (some centres undefined), the growth was -2.39% (active). With O=c1oc2ccc(I)cc2c(=O)n1-c1ccc(Cl)cc1F the growth was -47.1% (active). In the case of Fc1c[c-]c(-c2ccccn2)c(F)c1.[CH3-].[Pt+2].c1ccc(P(C[PH+](c2ccccc2)c2ccccc2)c2ccccc2)cc1, the growth is reported as -24.2% (active). In the case of O=C1/C(=C/c2ccc(O)cc2)COc2ccc(O)c(O)c21, the growth is reported as -19.3% (active). COc1ccc(/C=C2\SC(=Nc3ccccc3)NC2=O)cc1 was tested, and the growth was -70.8% (active). In the case of Nc1nc(N)c2c(ccc3nccc32)[nH]1, the growth is reported as 16.5%. For O=C(NNC(=S)Nc1ccccc1)c1ccc(Nc2ncnc3c2cnn3-c2cccc(Br)c2)cc1, the growth was 111%. Work on Cn1ccc(=O)c(S(N)(=O)=O)c1 yielded a growth of 96.4%. Work on CCCC(=O)Oc1ccc(CC)cc1 yielded a growth of 97.6%. Work on C=CCOc1ccc(/C(Cl)=N/N=C(\Cl)c2cc(OC)c(OC)c(OC)c2)cc1 yielded a growth of 39.6%.
